Source: PubChem BioAssay (National Center for Advancing Translational Sciences (NCATS))
The list is not random: actives were taken first. Their share in the collection is about 17%.
DT40 TDP1 CPT: DT40-hTDP1 cell growth loss with CPT. chicken DT40 Tdp1-/-;hTDP1 cells + 20 nM CPT, ATP luminescence, 48 h. Potency, µM (doses to about 46.2 µM), for the others: at the top dose activity change, negative = growth inhibition, hits mostly inhibitors. actives 12% (n = 420,000). AID 686979; also: % is scaled to controls: 0 for no effect and ±100 for the full control effect; nearly all actives have a fitted effect of over 55% in size
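Chicken DT40 Tdp1-/- cells stably complemented with human TDP1 were seeded at 400 cells/well in medium containing 20 nM camptothecin, exposed to pin-transferred compounds, and grown at 37 °C for at least 48 hr. Viability was read as ATP luminescence.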
DT40 TDP1 no CPT: qHTS for Inhibitors of human tyrosyl-DNA phosphodiesterase 1 (TDP1): qHTS in cells in absence of CPT | actives 15% (n = 420,000) | DT40 Tdp1-/- hTDP1 cells, no CPT, ATP luminescence, 48 h | Potency, µM (series often up to 46.2 µM), for the others: at the highest dose activity change, negative = growth inhibition, usual class: inhibitors; also: % is scaled to controls: 0 for no effect and ±100 for the full control effect; nearly all actives have a fitted effect of over 55% in size
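No-CPT arm: Tdp1-/-;hTDP1 DT40 cells (400/well) plus compounds, incubated ≥48 hr at 37 °C. Readout CellTiter-Glo luminescence.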
HT1080NT lethal: kills 2HG-producing HT-1080-NT fibrosarcoma cells | HT-1080-NT fibrosarcoma viability, CellTiter-Glo ATP luminescence, 48 h | actives 1.6% (n = 360,000) | Potency, µM (highest dose often 46.1 µM), for the others: top-dose activity, negative = less viability, most hits filed as cytotoxic;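 also: NT is the 2HG producing partner of a matched IDH1 knockdown line; 0% = DMSO-treated cells and -100% = media-only wells without cells; nearly all actives have a fitted effect of over 55% in size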
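750 cells/well, RPMI + 5% FBS; 2 h settle, compound pin-transfer, 48 h at 37 degrees C. CellTiter-Glo 10 min RT, luminescence. Normalized to DMSO and media-only wells.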
HT1080 IDH1KD tx: HT-1080 IDH1 knockdown cell toxicity (counter line) | actives 2% (n = 360,000) | Potency, µM (titrated, usually from 46.1 µM), for inactives: top-dose activity, negative = toxicity, actives largely listed as cytotoxic | HT-1080 IDH1 knockdown viability, ATP luminescence, 48 h;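 also: 0% = DMSO wells and -100% = cell-free medium wells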
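Cytotoxicity counter-line: IDH1KD HT-1080, 48 h, CellTiter-Glo. Curves classed by r2, magnitude and activity.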
TGFb SMAD3 inh: TGF-b pathway inhibition | HepG2 CAGA-GFP TGF-b/SMAD3 reporter, GFP fluorescence, 18 h; TGF-beta stimulated, 500 pg/mL final | Potency, µM (doses to about 46.1 µM), without a hit: at the highest dose activity, negative = inhibition, most hits filed as inhibitors | actives 1.2% (n = 410,000) | AID 588855; also: % is scaled to controls: 0 for no effect and ±100 for the full control effect; nearly all actives have a fitted effect of over 65% in size
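Cell-based qHTS in HEPG2 carrying a CAGA-GFP Smad reporter; compounds added before 500 pg/mL final TGF-beta, 18 h incubation at 37 degrees C, GFP fluorescence quantified per cell by imaging cytometry.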
HepG2 viability: counter-screen for TGF-b inhibitors: cytotoxicity in HepG2 cells | HepG2 CAGA-GFP viability, ATP luminescence, 18 h | Potency, µM (top dose mostly 46.1 µM), inactives show at the top dose activity change, negative = cytotoxicity, actives largely listed as cytotoxic | actives 0.76% (n = 410,000) | AID 588856
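HepG2 CAGA-GFP cells (1000/well, DMEM with 1% FBS) received compound, then TGF-beta at 500 pg/mL final, and were incubated 18 hours at 37 degrees C. Viability was read by CellTiter-Glo luminescence. Media-only wells were set as complete cell-killing and DMSO as no toxicity.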
Active calls of the source: *; ? = inconclusive; / = no result shown; [ ] = another dose, or the depositor's remark. Calls follow the shape of the dose curve; as a rule, active = well fitted curve in the direction sought with a large enough effect; inconclusive = small, poorly fitted or top-dose-only effect, or another doubt; inactive = no such curve, though single readings can be large; an effect the other way counts as inactive or inconclusive. Potency is read from the fitted curve at half-maximal effect.

SMILES	DT40 TDP1 CPT	DT40 TDP1 no CPT	HT1080NT lethal	HT1080 IDH1KD tx	TGFb SMAD3 inh	HepG2 viability
S=C1NCN(C2CCCCC2)CN1Cc1ccccc1	3.8%	-4.7%	24.1%	19.5%	2.1%	5.9%
N#Cc1cc2ccc(N3CCOCC3)cc2cc1C#N	7.31µM*	11.6µM*	-12.8%	?	2.8%	-15.9%
CCn1cc2c(n1)-c1c(oc(C(=O)Nc3cccc(C)c3C)c1C)CC2	?	14.6µM*	/	/	-0.7%	-25.8%
O=c1c(O)c(-c2cccs2)oc2ccccc12	?	?	?	-19.4%	0.8%	-28.5%
Cc1ccc(-c2nc3c(c(=O)c4ccccc4n3C)c(=O)n2Cc2ccco2)cc1	7.2%	?	-16.9%	3.1%	12.5%	31.3%
CCCCN(C(=O)CSc1nc2ccccc2s1)c1c(N)n(CCCC)c(=O)[nH]c1=O	-2.0%	?	-10.0%	-7.0%	0.9%	-7.0%
N#C/C(=C\c1cccnc1)c1nc2ccccc2[nH]1	?	5.8µM*	?	?	8.1%	6.2%
CCOC(=O)N1CCc2c(sc3c2c(=O)n(Cc2ccccc2)c(=O)n3Cc2c(F)cccc2Cl)C1	13µM*	18.4µM*	/	/	-41.0%	-30.3%
Cc1ccc(C(=O)N/C(=C\c2ccc3c(c2)OCO3)C(=O)Nc2ccc(C(=O)O)cc2)cc1	-7.8%	-0.5%	4.0%	10.1%	6.6%	0.3%
Cc1cc(C)c(NC(=O)CNC(=O)[C@@H]2CCCN2C(=O)c2cccs2)c(C)c1	0.5%	20.7%	4.4%	-1.1%	-12.9%	-1.8%
Cc1cccn2c(=O)c3cc(C#N)c(=NC(=O)c4ccccc4)n(Cc4ccco4)c3nc12	18.4µM*	18.4µM*	-1.7%	7.4%	-22.2%	-2.6%
COc1ccc(-c2nc(CCNS(=O)(=O)c3ccc4c(c3)OCCO4)cs2)cc1	18.4µM*	16.4µM*	-14.8%	-5.1%	?	-31.8%
CCc1nc2nc(C)c(NS(=O)(=O)c3ccc(Cl)s3)c(=O)n2[nH]1	10.0%	-3.9%	-1.1%	6.6%	7.0%	-1.4%
CCCCOc1ccc(/C=N/NC(=O)c2nnn(-c3nonc3N)c2C)cc1	-2.7%	-5.3%	-0.5%	-1.2%	-1.9%	10.3%
Cc1ccc(S(=O)(=O)N2CCCCC2)cc1NC(=O)Cn1ncc(Cl)c(Cl)c1=O	4.61µM*	2.06µM*	20.6µM*	14.6µM*	?	-38.9%
N#Cc1cc2c(=O)n3ccccc3nc2n(-c2ccccc2Cl)c1=O	7.31µM*	?	?	?	-15.8%	-12.7%
CS(=O)(=O)c1ccc(C(=O)OCC(=O)N2CCc3ccccc32)cc1[N+](=O)[O-]	3.55µM*	3.98µM*	/	/	?	-12.2%
COc1cc(CN(C(=O)COc2ccc(Br)cc2)c2ccccn2)cc(OC)c1OC	16.4µM*	16.4µM*	/	/	-14.1%	-15.6%
O=C(c1ccc(CN2CCc3ccccc3C2)cc1)N1CCc2ccccc2C1	?	?	5.9%	10.2%	14.8%	1.9%
S=C(NC1CCCC1)NN1CCOCC1	15.7%	8.7%	1.4%	1.3%	6.0%	1.0%
Fc1ccc(/C=C2\CCCC3=C2Nc2ncnn2C3c2ccc(F)cc2)cc1 (stereo unspecified)	14.6µM*	18.4µM*	7.31µM*	6.51µM*	?	-98.4%
Cc1ccc(C)c(C(=O)CCC(=O)OCn2nnc3ccccc3c2=O)c1	-23.9%	15.0%	-0.6%	-2.2%	-8.9%	-0.1%
CCOc1ccc(NS(=O)(=O)c2ccc(C(=O)NCc3cccnc3)cc2)cc1	?	?	-12.4%	-10.0%	-0.4%	-6.3%
COc1ccccc1N(CC(O)CN1CCC(C)CC1)S(=O)(=O)c1ccccc1 (stereo unspecified)	?	-26.0%	15.6%	4.4%	3.6%	6.2%
Cc1cccc(CN2CCN(C3CN(CCc4ccccc4)S(=O)(=O)C3)CC2)c1 (stereo unspecified)	?	?	5.5%	-3.0%	-19.6%	-0.1%
SMILES	DT40 TDP1 CPT	DT40 TDP1 no CPT	HT1080NT lethal	HT1080 IDH1KD tx	TGFb SMAD3 inh	HepG2 viability
Cc1ccc(C(=O)NCCCNc2ccc(C(F)(F)F)cc2[N+](=O)[O-])cc1	-17.8%	?	-11.4%	-8.3%	?	-36.0%
Cc1ccc(S(=O)(=O)NC(=NCC(=O)O)c2ccccc2)cc1	-6.9%	?	-1.1%	-3.2%	4.5%	3.16µM*
CCCCOc1ccc(/C=C(\C(=O)O)c2ccc(S(=O)(=O)N3CCCC3)s2)cc1	?	?	-14.3%	-10.5%	-10.6%	-10.4%
O=c1[nH]c(CN2CCN(C/C=C/c3ccccc3)CC2)nc2cc(Cl)ccc12	?	20.6µM*	?	-26.7%	-20.4%	5.2%
COc1ccc(CNCCC(c2ccc3c(c2)OCO3)c2ccccc2OC)cc1 (stereo unspecified)	6.51µM*	2.91µM*	/	/	?	10µM*
Cc1ccc(N2CCN(S(=O)(=O)c3ccc(Cl)s3)CC2C)cc1 (stereo unspecified)	1.4%	?	-0.1%	14.8%	?	-1.5%
Cc1ccc(NC(=O)C2(C)CCN2Cc2cccc3c2OCO3)cc1O (stereo unspecified)	16.4µM*	?	?	?	3.7%	-0.8%
CCOC(=O)c1ccc(NC(=O)CN(c2ccc(C)cc2)S(=O)(=O)c2c(C)nn(C)c2C)cc1	23.1µM*	?	?	?	?	-40.3%
O=c1n(Cc2ccc(Cl)cc2)c2sc3c(c2c2ncnn12)CCCC3	?	14.6µM*	-0.4%	3.3%	-18.5%	12.4%
COc1ccc(C2(C)NC(=O)N(CC(=O)Nc3ccc(Br)c(C)c3)C2=O)cc1OC (stereo unspecified)	-17.0%	?	-8.3%	-21.3%	-4.9%	-6.9%
C[C@]12c3[nH]c4ccc(Cl)cc4c3CCN1C(=O)[C@@H](CC(=O)NCCc1ccccn1)C[C@@H]2C(=O)N1CCCCC1	?	25.9µM*	1.1%	-1.2%	?	-20.7%
CCCCn1c(NCc2ccc(N(C)C)cc2)nc2ccccc21	25.9µM*	25.9µM*	-3.0%	-19.3%	15.8µM*	-34.8%
CCOC(=O)c1c(NC(C)=O)c2c3c(sc2n1Cc1nc(-c2ccccc2C)oc1C)CCCC3	-0.1%	-17.2%	/	/	1.9%	1.8%
Cc1noc(NS(=O)(=O)c2ccc(NC(=O)COc3ccccc3Br)cc2)c1C	?	?	/	/	-10.9%	-30.6%
